Compound activity (PubChem BioAssay)
The sample as a whole holds a higher share of hits than the screen did.
CBX7 inh: CBX7 inhibition, primary AlphaScreen | O95931 | AlphaScreen His6-CBX7 / biotin-H3K27me3 peptide binding; stronger effect = lower value | 66,000 tested, 1.1% active | AID 1224903 | normalised signal (fraction of DMSO) (concentration not given with the values); in the data active = normalised signal below about 0.5
Target sequence (O95931 whole entry, looked up): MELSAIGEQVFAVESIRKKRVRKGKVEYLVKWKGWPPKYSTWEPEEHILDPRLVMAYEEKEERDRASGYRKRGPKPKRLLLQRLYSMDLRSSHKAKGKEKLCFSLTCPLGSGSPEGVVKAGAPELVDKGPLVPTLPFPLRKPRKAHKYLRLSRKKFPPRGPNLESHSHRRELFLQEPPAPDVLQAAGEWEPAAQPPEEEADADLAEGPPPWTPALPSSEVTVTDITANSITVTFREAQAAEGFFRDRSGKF
Numbers without * were called inactive.

SMILES	CBX7 inh
COc1cc(OC)cc(C(=O)Nc2ccc(O)c(-c3nc4ccccc4o3)c2)c1	0.942
Cc1nnc(NC(=O)c2ccc(S(=O)(=O)N(C)c3ccccc3)cc2)o1	0.781
CC(=O)Nc1ccc(NC(=O)c2scc3c2OCCO3)cc1	1.04
COC(=O)c1c[nH]n2c(=O)c(Cc3cccc(C)c3)c(C)nc12	1.1
Cc1ccc(Nc2c(-c3ccsc3)nc3cc(C)ccn23)cc1	0.946
COc1ccc(NC(=O)c2cc(-c3cccc(Cl)c3)on2)cc1	1.15
COC(=O)c1cn(-c2ccccc2)nc1-c1ccc(OC)cc1	1.04
CCCN(CCC)S(=O)(=O)c1ccc(C(=O)Nc2nnc(COC)o2)cc1	0.817
COc1ccc(-c2nnc(NC(=O)c3ccc(S(=O)(=O)N(C)C4CCCCC4)cc3)o2)cc1	0.924
CCCCCn1c(=O)[nH]c2cc(C(=O)N3CCC(C(N)=O)CC3)ccc2c1=O	0.975
CCn1c(C(=O)N2CCN(c3ccccc3F)CC2)cc2sc(Cl)cc21	0.946
Oc1cccc(Nc2nc(-c3ccccn3)cs2)c1	0.186*
CCOc1cccc(C2CC(=O)Nc3cc(OC)cc(OC)c32)c1 (stereo unspecified)	1.22
CCOC(=O)c1c(C)n(-c2ccc(C)cc2)c2ccc(OCC(O)CN3CCOCC3)cc12 (stereo unspecified)	0.888
COCCN1Cc2cccc(C(=O)Nc3ccccc3F)c2C1=O	1.14
CCCOc1ccc(-c2nc(Oc3ccc(C(=O)OC)cc3)c3ccccc3n2)cc1	1.09
Cc1ccc(-c2[nH]c(-c3c[nH]c4ccccc34)nc2-c2ccccc2)cc1	0.377*
Cc1onc(-c2ccccc2)c1C(=O)Nc1ccc(S(=O)(=O)Nc2nccs2)cc1	0.921
COc1cccc(NC(=O)CSc2nnc(-c3c[nH]c4ccccc34)n2C)c1	0.978
CCc1nnc(NC(=O)c2ccc(S(=O)(=O)N3CCCCC3C)cc2)o1 (stereo unspecified)	0.783
COc1ccc(-c2nc(-c3ccc(C)cc3)[nH]c2-c2ccc(OC)cc2)cc1	0.698
Clc1ccc(C(c2ccc(Cl)cc2)N2CCN(CCCc3c[nH]c4ccccc34)CC2)cc1	0.597
COc1ccccc1CNS(=O)(=O)c1ccc2[nH]cc(C(=O)O)c(=O)c2c1	0.712
CCCCN(CC)S(=O)(=O)c1ccc(C(=O)Nc2nnc(COC)o2)cc1	0.0616*
O=S(=O)(Nc1cccc(-c2csc(-c3ccccc3)n2)c1)c1ccc(Cl)cc1	1.04
SMILES	CBX7 inh
CCCc1nnc(NC(=O)CSc2nncn2C)s1	1.11
Cc1ccc(Nc2c(-c3cccnc3)nc3ccc(C)cn23)cc1	0.937
COc1ccc(-c2nn(C)c3sc(C(=O)Nc4ccc(C)cc4Br)cc23)cc1OC	1.12
CCC1CCCCN1S(=O)(=O)c1ccc(C(=O)Nc2nnc(-c3ccc(Cl)s3)o2)cc1 (stereo unspecified)	0.383*
CCN1CCN(c2cc(C)c3cc(NC(=O)Cc4cccc(C(F)(F)F)c4)ccc3n2)CC1	1.1
O=C(c1ccc2c(c1)N(Cc1ccccc1)CCS2)N1CCCCCC1	0.459*
O=C(CSc1ccc2nnc(-c3ccccc3)n2n1)Nc1cccc(F)c1	0.893
O=C(Cn1nc(-c2ccc(Cl)cc2)ccc1=O)NC1CCCCC1	1.02
N#Cc1nc(-c2ccccc2)oc1N1CCOCC1	0.873
CCCn1cnc2cc(NCc3ccccn3)ccc21	0.349*
COc1ccc(N2Cc3cccc(C(=O)NC4CCCC4)c3C2=O)cc1	1.05
CCCn1cnc2cc(NCc3cccc(OC)c3O)ccc21	0.913
CCOC(=O)c1cnc2ccc(C)cc2c1Nc1ccc(N(CC)CC)cc1	0.417*
Cc1ccc(-c2noc(CCC(=O)N3CCCC(C)C3)n2)cc1 (stereo unspecified)	1.06
Fc1ccccc1-c1nc(NCc2ccccc2Cl)c2ccccc2n1	0.999
Cc1ccc(C(=O)Nc2nc(-c3ccc(C#N)cc3)cs2)cc1	0.989
CCc1cccc(C)c1Nc1c(-c2ccccc2)nc2ncccn12	0.996
CC(=O)Nc1nc(C)c(-c2csc(Nc3cccc(C)c3)n2)s1	0.933
Nc1nc(-c2ccc(Cl)cc2)c(-n2cncn2)s1	1.03
O=C(NCc1ccc(F)cc1)[C@H](Cc1ccccc1)N1Cc2ccccc2C1=O	0.94
CCC(=C(c1ccc(OC)cc1)c1ccc(OC)cc1)c1cn(CCCN(C)C)c2ccccc12	0.273*
O=S(=O)(c1ccc(Cl)cc1)N(CCCN1CCOCC1)Cc1cccs1	0.487*
COc1ccc(OC)c(Nc2nc(-c3ccc(C)cc3)cs2)c1	0.77
Cc1nc2sccn2c1-c1csc(Nc2ccc(Cl)cc2)n1	0.754
COc1ccc(-n2ncc3c(NCCc4ccc(S(N)(=O)=O)cc4)ncnc32)cc1	0.991
